Assay results taken from ChEMBL document CHEMBL1157539, “Thousands of chemical starting points for antimalarial lead identification” (Nature, 2010).

Legend:
Format in all cases: functional
Plasmodium falciparum [1] = assay: GSK_TCMDC: Inhibition of Plasmodium falciparum 3D7 in whole red blood cells, using parasite LDH activity as an index of growth. Test compounds present at 2uM
Plasmodium falciparum [2] = assay: GSK_TCMDC: Inhibition of Plasmodium falciparum Dd2 in whole red blood cells, using parasite LDH activity as an index of growth. Test compounds present at 2uM
HepG2 = assay: GSK_TCMDC: Percent inhibition of human HepG2 cell line. Test compounds present at 10uM.

| SMILES | Inhibition (Plasmodium falciparum [1]) [%] | Inhibition (Plasmodium falciparum [2]) [%] | Inhibition (HepG2) [%] |
| --- | --- | --- | --- |
| O=C(NC1CCC(CN2CCC(c3c[nH]c4ccccc34)CC2)CC1)C1(O)c2ccccc2-c2ccccc21 (stereo not drawn) | 85 | 46 | 22 |
| O.Oc1cccc(C2CCCN(CCc3c[nH]c4ccccc34)C2)c1 (stereo not drawn) | 93 | 40 | 0 |
| O=C(C=Cc1ccc(F)c(Br)c1)N1CCC(CN2CCC(c3c[nH]c4ccccc34)CC2)CC1 | 100 | 9 | 39 |
| CC1=CC(=O)[C@@H](O)[C@]2(C)[C@H]3[C@@]4(O)OC[C@@]35[C@@H](C[C@@H]12)OC(=O)C[C@H]5[C@@H](C)[C@H]4O [CHAPARRINONE] | 99 | 98 | 38 |
| N#Cc1c(Cl)cccc1Oc1ccc(S(=O)(=O)N2CCC(CN3CCC(c4c[nH]c5ccccc45)CC3)CC2)cc1 | 100 | 67 | 36 |
| O=C(NC1CCN(CCc2c[nH]c3ccc(F)cc23)CC1)c1ncc(-c2ccccc2)[nH]1.O=C(O)C(F)(F)F | 100 | 69 | 0 |
| CC(C)CNCc1ccc(-c2cccc(CN(C(=O)Nc3ccccc3)C3CCN(Cc4ccccc4)CC3)c2)cc1.O=C(O)C(F)(F)F | 100 | 95 | 48 |
| COc1cccc(C(=O)C2CC2CN2CC=C(c3c(C)[nH]c4ccccc34)CC2)c1 (stereo not drawn) | 92 | 87 | 13 |
| Cl.O=C(c1cc(C(F)(F)F)cc(C(F)(F)F)c1)N1CCC(CCN2CCC3(CC2)C(=O)NCN3c2ccccc2)CC1Cc1ccc(Cl)c(Cl)c1 (stereo not drawn) | 100 | 77 | 19 |
| CCC1(C)CC(CCNCc2ccccc2O)(c2ccc(C)cc2)CCO1 (stereo not drawn) | 97 | 66 | 9 |
| O=C(O)C(F)(F)F.O=C(c1cccs1)N(Cc1cccc(-c2ccc(CNC3CCCC3)cc2)c1)C1CCN(Cc2ccccc2)CC1 | 90 | 74 | 20 |
| O=C(/C=C/c1ccc(O)cc1)NC1CCC(CN2CCC(c3c[nH]c4ccccc34)CC2)CC1 (stereo not drawn) | 99 | 51 | 21 |
| CN1CCC(N(C)c2nccc(N3CCN(Cc4cncn4Cc4ccccc4)CC3)n2)CC1 | 100 | 100 | 15 |
| C=C[C@H]1CN2CC[C@H]1C[C@H]2[C@H](O)c1cc(-c2ccc(Cl)cc2)nc2ccc(OC)cc12.Cl | 99 | 98 | 38 |
| COc1ccc(CN2CCN(CCOC(c3ccc(F)cc3)c3ccc(F)cc3)CC2)c(O)c1 | 97 | 97 | 6 |
| CC[C@H]1CN2CC[C@H]1C[C@H]2[C@@H](O)c1cc(OCCCN(C)C)nc2ccc(OC)cc12 | 99 | 8 | 0 |
| FC(F)(F)c1ccc(NC(=S)N2CCC(CN3CCC(c4c[nH]c5ccccc45)CC3)CC2)cc1 | 100 | 45 | 35 |
| CC(=O)N(Cc1cccc(-c2cccc(CNCCc3ccccc3)c2)c1)C1CCN(Cc2ccccc2)CC1.O=C(O)C(F)(F)F | 100 | 57 | 22 |
| CC(C)N(C)C(=O)n1cnc(S(=O)(=O)C2CC3CCC2C3)n1.Cl (stereo not drawn) | 97 | 96 | 26 |
| CC[C@H]1CN2CC[C@@H]1C[C@H]2[C@H](O)c1cc(-c2c(C)noc2C)nc2ccc(OC)cc12.Cl | 100 | 98 | 4 |
| CN(c1cc(NC(=O)c2ccc(F)cc2)ccn1)C1CCN(Cc2cccc(F)c2)CC1.O=C(O)C(F)(F)F | 100 | 97 | 13 |
| COc1cccc(CN2CCC(CCOC(c3ccccc3)c3ccccc3)CC2)c1O | 97 | 99 | 33 |
| O=C(/C=C/c1ccc(Cl)c(Cl)c1)NCCCCCN1C2CCC1CC(c1c[nH]c3ccccc13)C2 (stereo not drawn) | 98 | 4 | 54 |
| Oc1cc2c(cc1CN1CCN(Cc3ccccc3)CC1)CCC2 | 98 | 92 | 1 |
| O=C(c1ccccc1)C1CC1CN1CC=C(c2c[nH]c3ccccc23)CC1 (stereo not drawn) | 95 | 73 | 4 |
| O=C(O)/C=C\C(=O)O.OC1(c2ccc(Cl)c(C(F)(F)F)c2)CCN(CCOC2c3ccccc3CSc3ccc(Cl)cc32)CC1 (stereo not drawn) | 95 | 58 | 3 |
